Legend:
Experiment in all cases: log2 ratio of Biotin-Ahx-Ub-VS probe labelling (compound/DMSO); higher = less target engagement, active = hit call of the paper (q ≤ 0.05, log2 ratio ≤ -1)
Conditions in all cases: treatment time: 3 h
[1] = compound: CN(Cc1cccc(Br)c1)C(=O)CCl
Outline: (§1)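 HEK293T lysate (495 µg per sample, in Tris/CHAPS/IGEPAL buffer with protease inhibitors) was treated in triplicate with compound at 50 or 200 µM or with DMSO for 3 h. It was then treated with Biotin-Ahx-Ub-VS (0.5 µM final) for 1 h. Labelled DUBs were NeutrAvidin-enriched, digested with LysC and trypsin, and run by diaPASEF LC-MS/MS. Median-normalised label-free quantities gave average log2 ratios compound/DMSO by unpaired t-test, using proteins with ≥2 unique peptides.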

[2] = compound: CN(Cc1cccc(OCc2ccccc2C)c1)C(=O)CCl
Outline: as §1

[3] = compound: CN(Cc1ccccc1)C(=O)CCl
Outline: as §1

[4] = compound: COc1ccc(CN(C)C(=O)CCl)cc1
Outline: as §1

[5] = compound: COc1cccc(CN(CCCc2ccccc2)C(=O)CCl)c1
Outline: as §1

[6] = compound: ClCC(=O)N1CCc2cc(Cl)c(Cl)cc2C1
Outline: as §1

[7] = compound: ClCC(=O)N1CCc2nc(ncc2C1)-c1ccccc1
Outline: as §1

[8] = compound: ClCC(=O)N1CCc2nocc2C1
Outline: as §1

[9] = compound: ClCC(=O)N1CCc2scc(Br)c2C1
Outline: as §1

[10] = compound: ClCC(=O)NC(C1CCCC1)c1cccs1
Outline: as §1

Measured: log2 ratio of Biotin-Ahx-Ub-VS probe labelling

USP4 (UniProt Q13107)
active: [2]; compound concentration: 200uM -1.72 | [6]; compound concentration: 200uM -1.88 | [7]; compound concentration: 200uM -1.65 | [10]; compound concentration: 50uM -1.38
inactive: [1]; compound concentration: 50uM -0.457 | [1]; compound concentration: 200uM 0.551 | [2]; compound concentration: 50uM 0.0716 | [3]; compound concentration: 50uM -0.596 | [3]; compound concentration: 200uM -0.256 | [4]; compound concentration: 50uM -0.643 | [4]; compound concentration: 200uM 0.475 | [5]; compound concentration: 50uM 0.418 | [5]; compound concentration: 200uM -0.294 | [6]; compound concentration: 50uM 0.245 | [7]; compound concentration: 50uM 0.281 | [8]; compound concentration: 50uM -0.605 | [8]; compound concentration: 200uM 0.447 | [9]; compound concentration: 50uM 0.067 | [9]; compound concentration: 200uM -0.445 | [10]; compound concentration: 200uM -0.493

USP8 (UniProt P40818)
UniProt P40818, sequence (P40818 whole entry): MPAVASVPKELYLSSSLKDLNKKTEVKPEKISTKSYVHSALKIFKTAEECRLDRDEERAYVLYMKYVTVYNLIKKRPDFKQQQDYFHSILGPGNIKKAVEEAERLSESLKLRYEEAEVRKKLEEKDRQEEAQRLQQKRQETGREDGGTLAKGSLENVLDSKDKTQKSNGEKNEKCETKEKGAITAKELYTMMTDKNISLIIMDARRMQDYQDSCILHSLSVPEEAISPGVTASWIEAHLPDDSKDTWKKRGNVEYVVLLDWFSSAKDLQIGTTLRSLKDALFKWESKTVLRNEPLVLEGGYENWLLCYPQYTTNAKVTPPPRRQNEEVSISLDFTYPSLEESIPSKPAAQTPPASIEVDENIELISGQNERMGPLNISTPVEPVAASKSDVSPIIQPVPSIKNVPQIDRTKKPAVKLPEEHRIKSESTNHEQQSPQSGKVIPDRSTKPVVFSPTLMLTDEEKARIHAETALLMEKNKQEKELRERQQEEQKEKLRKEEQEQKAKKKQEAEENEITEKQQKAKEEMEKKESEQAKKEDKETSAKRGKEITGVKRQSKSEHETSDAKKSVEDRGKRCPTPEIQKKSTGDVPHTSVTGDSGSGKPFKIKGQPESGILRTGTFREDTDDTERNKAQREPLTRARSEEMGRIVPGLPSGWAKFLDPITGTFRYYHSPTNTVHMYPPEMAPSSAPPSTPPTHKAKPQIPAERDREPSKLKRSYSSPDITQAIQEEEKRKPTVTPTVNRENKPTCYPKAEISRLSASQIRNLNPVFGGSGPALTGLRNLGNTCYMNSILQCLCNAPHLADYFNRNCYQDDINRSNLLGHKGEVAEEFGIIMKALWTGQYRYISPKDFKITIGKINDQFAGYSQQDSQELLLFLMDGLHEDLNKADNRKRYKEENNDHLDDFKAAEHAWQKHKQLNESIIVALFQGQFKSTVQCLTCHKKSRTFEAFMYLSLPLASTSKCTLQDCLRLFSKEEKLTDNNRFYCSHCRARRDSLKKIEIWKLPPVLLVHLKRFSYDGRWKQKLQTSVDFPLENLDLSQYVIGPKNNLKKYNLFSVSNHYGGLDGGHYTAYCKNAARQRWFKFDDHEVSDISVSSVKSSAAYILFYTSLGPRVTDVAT
inactive: [1]; compound concentration: 50uM -0.123 | [1]; compound concentration: 200uM -0.132 | [2]; compound concentration: 50uM -0.488 | [2]; compound concentration: 200uM -0.321 | [3]; compound concentration: 50uM -0.346 | [3]; compound concentration: 200uM -0.338 | [4]; compound concentration: 50uM -0.306 | [4]; compound concentration: 200uM -0.187 | [5]; compound concentration: 50uM -0.167 | [5]; compound concentration: 200uM -0.253 | [6]; compound concentration: 50uM 0.0209 | [6]; compound concentration: 200uM -0.351 | [7]; compound concentration: 50uM -0.00835 | [7]; compound concentration: 200uM -0.371 | [8]; compound concentration: 50uM -0.247 | [8]; compound concentration: 200uM -0.347 | [9]; compound concentration: 50uM -0.126 | [9]; compound concentration: 200uM -0.311 | [10]; compound concentration: 50uM -0.0892 | [10]; compound concentration: 200uM -0.0187

UniProt O00487
UniProt O00487, sequence (O00487 whole entry): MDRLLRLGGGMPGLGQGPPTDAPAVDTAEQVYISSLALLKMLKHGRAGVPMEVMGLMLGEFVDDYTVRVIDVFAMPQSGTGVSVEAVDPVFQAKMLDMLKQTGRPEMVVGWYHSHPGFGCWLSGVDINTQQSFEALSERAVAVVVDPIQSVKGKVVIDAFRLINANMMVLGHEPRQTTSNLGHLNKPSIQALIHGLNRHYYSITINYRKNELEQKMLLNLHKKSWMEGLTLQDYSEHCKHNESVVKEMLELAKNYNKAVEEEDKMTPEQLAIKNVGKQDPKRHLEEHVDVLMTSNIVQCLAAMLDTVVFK
inactive: [1]; compound concentration: 50uM -0.27 | [1]; compound concentration: 200uM -0.709 | [2]; compound concentration: 50uM -0.154 | [2]; compound concentration: 200uM -0.202 | [3]; compound concentration: 50uM -0.0192 | [3]; compound concentration: 200uM 0.243 | [4]; compound concentration: 50uM -0.0826 | [4]; compound concentration: 200uM -0.0205 | [5]; compound concentration: 50uM 0.102 | [5]; compound concentration: 200uM 0.0842 | [6]; compound concentration: 50uM -0.325 | [6]; compound concentration: 200uM -0.335 | [7]; compound concentration: 50uM -0.128 | [7]; compound concentration: 200uM 0.13 | [8]; compound concentration: 50uM -0.239 | [8]; compound concentration: 200uM -0.187 | [9]; compound concentration: 50uM -0.175 | [9]; compound concentration: 200uM -0.724 | [10]; compound concentration: 50uM -0.101 | [10]; compound concentration: 200uM -0.0832

USP36 (UniProt Q9P275)
inactive: [1]; compound concentration: 50uM -0.113 | [1]; compound concentration: 200uM -0.219 | [2]; compound concentration: 50uM -0.207 | [2]; compound concentration: 200uM -0.146 | [3]; compound concentration: 50uM -0.167 | [3]; compound concentration: 200uM -0.139 | [4]; compound concentration: 50uM -0.166 | [4]; compound concentration: 200uM -0.1 | [5]; compound concentration: 50uM -0.116 | [5]; compound concentration: 200uM -0.158 | [6]; compound concentration: 50uM -0.152 | [6]; compound concentration: 200uM 0.149 | [7]; compound concentration: 50uM -0.0391 | [7]; compound concentration: 200uM -0.252 | [8]; compound concentration: 50uM -0.06 | [8]; compound concentration: 200uM -0.0333 | [9]; compound concentration: 50uM 0.0162 | [9]; compound concentration: 200uM 0.122 | [10]; compound concentration: 50uM -0.296 | [10]; compound concentration: 200uM -0.0298

USP34 (UniProt Q70CQ2)
UniProt Q70CQ2, sequence (Q70CQ2 whole entry): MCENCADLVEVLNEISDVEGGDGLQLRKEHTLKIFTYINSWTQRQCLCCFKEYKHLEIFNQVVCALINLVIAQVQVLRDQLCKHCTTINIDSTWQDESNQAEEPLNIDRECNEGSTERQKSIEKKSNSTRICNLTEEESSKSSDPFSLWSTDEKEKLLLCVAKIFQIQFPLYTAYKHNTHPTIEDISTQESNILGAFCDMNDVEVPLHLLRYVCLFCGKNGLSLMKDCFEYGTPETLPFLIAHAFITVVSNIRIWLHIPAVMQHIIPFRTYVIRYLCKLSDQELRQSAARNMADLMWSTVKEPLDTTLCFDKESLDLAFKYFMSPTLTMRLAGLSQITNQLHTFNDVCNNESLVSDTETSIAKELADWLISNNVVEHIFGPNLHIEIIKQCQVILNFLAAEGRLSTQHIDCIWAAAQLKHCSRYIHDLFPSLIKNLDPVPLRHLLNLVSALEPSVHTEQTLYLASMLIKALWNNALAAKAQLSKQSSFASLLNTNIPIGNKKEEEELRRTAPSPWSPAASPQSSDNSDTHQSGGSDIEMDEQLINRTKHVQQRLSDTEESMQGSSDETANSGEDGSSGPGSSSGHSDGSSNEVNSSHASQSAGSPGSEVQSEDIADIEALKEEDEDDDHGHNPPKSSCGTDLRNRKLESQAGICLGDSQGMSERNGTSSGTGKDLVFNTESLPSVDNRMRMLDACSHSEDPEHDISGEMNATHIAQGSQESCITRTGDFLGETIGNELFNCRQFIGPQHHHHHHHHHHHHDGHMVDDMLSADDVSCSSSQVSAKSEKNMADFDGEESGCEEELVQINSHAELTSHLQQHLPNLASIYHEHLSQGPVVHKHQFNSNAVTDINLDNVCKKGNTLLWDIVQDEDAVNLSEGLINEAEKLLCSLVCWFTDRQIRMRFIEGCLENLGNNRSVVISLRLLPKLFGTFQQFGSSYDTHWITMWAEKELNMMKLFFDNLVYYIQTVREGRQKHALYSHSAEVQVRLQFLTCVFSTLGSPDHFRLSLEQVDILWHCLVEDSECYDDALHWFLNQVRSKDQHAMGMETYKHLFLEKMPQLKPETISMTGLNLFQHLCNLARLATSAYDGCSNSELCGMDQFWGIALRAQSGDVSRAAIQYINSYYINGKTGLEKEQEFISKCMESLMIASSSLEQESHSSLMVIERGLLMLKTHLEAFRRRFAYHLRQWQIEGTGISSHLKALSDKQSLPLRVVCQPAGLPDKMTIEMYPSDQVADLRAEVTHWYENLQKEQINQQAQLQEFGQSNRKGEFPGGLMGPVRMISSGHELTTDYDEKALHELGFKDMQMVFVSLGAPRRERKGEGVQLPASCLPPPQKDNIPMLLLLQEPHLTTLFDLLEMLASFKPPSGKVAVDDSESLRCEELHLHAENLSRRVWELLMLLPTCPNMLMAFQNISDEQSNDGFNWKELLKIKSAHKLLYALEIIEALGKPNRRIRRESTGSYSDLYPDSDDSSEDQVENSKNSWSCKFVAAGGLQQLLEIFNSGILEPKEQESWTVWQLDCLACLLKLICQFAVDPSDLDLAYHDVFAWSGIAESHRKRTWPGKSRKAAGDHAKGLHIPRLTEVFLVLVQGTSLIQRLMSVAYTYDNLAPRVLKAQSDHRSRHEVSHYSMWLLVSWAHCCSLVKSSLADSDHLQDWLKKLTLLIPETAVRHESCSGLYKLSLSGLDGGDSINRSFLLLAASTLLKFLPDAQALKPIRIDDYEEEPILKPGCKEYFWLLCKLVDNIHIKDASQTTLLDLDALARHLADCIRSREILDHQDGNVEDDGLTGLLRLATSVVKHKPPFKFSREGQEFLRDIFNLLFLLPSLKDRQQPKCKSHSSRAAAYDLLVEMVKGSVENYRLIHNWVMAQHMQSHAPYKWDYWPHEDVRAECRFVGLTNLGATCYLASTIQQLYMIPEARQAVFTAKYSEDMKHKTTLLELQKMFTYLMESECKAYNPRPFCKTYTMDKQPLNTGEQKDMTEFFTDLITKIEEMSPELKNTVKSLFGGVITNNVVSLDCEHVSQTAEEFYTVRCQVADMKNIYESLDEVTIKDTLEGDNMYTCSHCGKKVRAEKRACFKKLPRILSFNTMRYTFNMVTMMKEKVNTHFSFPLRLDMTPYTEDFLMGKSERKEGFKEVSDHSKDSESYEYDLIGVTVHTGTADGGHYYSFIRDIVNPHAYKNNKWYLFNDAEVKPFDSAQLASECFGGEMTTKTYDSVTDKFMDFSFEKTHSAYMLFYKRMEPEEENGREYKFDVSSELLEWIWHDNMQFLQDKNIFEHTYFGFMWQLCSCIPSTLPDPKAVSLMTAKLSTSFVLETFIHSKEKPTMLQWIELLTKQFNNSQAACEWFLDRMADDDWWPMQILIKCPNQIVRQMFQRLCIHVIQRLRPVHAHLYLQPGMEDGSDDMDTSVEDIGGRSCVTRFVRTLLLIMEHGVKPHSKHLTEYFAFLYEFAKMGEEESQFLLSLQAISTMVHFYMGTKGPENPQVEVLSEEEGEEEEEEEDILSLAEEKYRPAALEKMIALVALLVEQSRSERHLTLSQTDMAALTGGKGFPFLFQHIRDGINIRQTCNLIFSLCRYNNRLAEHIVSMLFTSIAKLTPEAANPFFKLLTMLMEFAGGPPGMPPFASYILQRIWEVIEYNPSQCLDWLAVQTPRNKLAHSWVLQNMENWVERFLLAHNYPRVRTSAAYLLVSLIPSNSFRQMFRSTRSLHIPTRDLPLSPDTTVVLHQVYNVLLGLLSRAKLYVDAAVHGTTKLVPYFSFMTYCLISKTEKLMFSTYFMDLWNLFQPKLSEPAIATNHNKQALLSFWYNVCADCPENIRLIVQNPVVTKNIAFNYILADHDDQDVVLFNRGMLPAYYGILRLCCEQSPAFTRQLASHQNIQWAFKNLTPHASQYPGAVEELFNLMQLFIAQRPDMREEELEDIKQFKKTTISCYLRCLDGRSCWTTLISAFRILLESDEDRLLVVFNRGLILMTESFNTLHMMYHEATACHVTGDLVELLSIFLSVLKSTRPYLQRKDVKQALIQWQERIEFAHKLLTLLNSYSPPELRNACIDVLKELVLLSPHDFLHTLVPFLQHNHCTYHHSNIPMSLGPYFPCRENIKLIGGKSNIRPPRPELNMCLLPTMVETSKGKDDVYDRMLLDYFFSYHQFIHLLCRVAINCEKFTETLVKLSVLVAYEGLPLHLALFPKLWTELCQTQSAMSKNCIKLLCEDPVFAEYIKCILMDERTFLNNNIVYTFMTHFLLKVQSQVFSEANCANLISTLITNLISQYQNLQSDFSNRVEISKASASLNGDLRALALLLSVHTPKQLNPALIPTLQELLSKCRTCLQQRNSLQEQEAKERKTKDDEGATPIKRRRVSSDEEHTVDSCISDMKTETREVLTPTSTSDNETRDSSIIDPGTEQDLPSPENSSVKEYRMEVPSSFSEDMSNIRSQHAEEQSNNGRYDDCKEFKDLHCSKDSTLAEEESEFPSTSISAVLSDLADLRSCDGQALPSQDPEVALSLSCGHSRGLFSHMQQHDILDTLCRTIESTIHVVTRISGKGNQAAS
active: [6]; compound concentration: 200uM -1.47
inactive: [1]; compound concentration: 50uM 0.504 | [1]; compound concentration: 200uM 0.192 | [2]; compound concentration: 50uM 0.154 | [2]; compound concentration: 200uM -0.582 | [3]; compound concentration: 50uM 0.682 | [3]; compound concentration: 200uM -0.913 | [4]; compound concentration: 50uM 0.746 | [4]; compound concentration: 200uM -0.399 | [5]; compound concentration: 50uM -0.287 | [5]; compound concentration: 200uM -0.935 | [6]; compound concentration: 50uM -0.17 | [7]; compound concentration: 50uM 0.583 | [7]; compound concentration: 200uM -0.403 | [8]; compound concentration: 50uM 0.31 | [8]; compound concentration: 200uM -0.0396 | [9]; compound concentration: 50uM 0.689 | [9]; compound concentration: 200uM -0.0731 | [10]; compound concentration: 50uM -0.0579 | [10]; compound concentration: 200uM -0.14

MINDY4 (UniProt Q4G0A6)
active: [1]; compound concentration: 200uM -1.19
inactive: [1]; compound concentration: 50uM 0.681 | [2]; compound concentration: 50uM 0.702 | [2]; compound concentration: 200uM 0.585 | [3]; compound concentration: 50uM 0.106 | [3]; compound concentration: 200uM -0.273 | [4]; compound concentration: 50uM 0.675 | [4]; compound concentration: 200uM 0.712 | [5]; compound concentration: 50uM 0.722 | [5]; compound concentration: 200uM 0.797 | [6]; compound concentration: 50uM 0.706 | [6]; compound concentration: 200uM 0.819 | [7]; compound concentration: 50uM 0.669 | [7]; compound concentration: 200uM 0.652 | [8]; compound concentration: 50uM 0.0993 | [8]; compound concentration: 200uM 0.614 | [9]; compound concentration: 50uM 0.589 | [9]; compound concentration: 200uM 0.525 | [10]; compound concentration: 50uM 0.738 | [10]; compound concentration: 200uM 0.487

USP15 (UniProt Q9Y4E8)
inactive: [1]; compound concentration: 50uM -0.321 | [1]; compound concentration: 200uM -0.664 | [2]; compound concentration: 50uM -0.611 | [2]; compound concentration: 200uM -0.533 | [3]; compound concentration: 50uM -0.368 | [3]; compound concentration: 200uM -0.462 | [4]; compound concentration: 50uM -0.242 | [4]; compound concentration: 200uM -0.334 | [5]; compound concentration: 50uM -0.289 | [5]; compound concentration: 200uM -0.43 | [6]; compound concentration: 50uM -0.407 | [7]; compound concentration: 50uM -0.105 | [8]; compound concentration: 50uM -0.404 | [8]; compound concentration: 200uM -0.641 | [9]; compound concentration: 50uM -0.779 | [10]; compound concentration: 50uM 0.0422 | [10]; compound concentration: 200uM -0.0218
active: [6]; compound concentration: 200uM -1.85 | [7]; compound concentration: 200uM -1.06 | [9]; compound concentration: 200uM -1.88

USP54 (UniProt Q70EL1)
active: [2]; compound concentration: 50uM -1.29 | [4]; compound concentration: 200uM -2.33 | [5]; compound concentration: 200uM -2.68 | [6]; compound concentration: 200uM -2.65 | [7]; compound concentration: 200uM -2.39 | [8]; compound concentration: 200uM -1.77 | [9]; compound concentration: 200uM -2.07
inactive: [1]; compound concentration: 50uM 0.085 | [1]; compound concentration: 200uM -0.845 | [2]; compound concentration: 200uM -0.985 | [3]; compound concentration: 50uM -0.885 | [3]; compound concentration: 200uM -0.551 | [4]; compound concentration: 50uM -0.773 | [5]; compound concentration: 50uM -0.358 | [6]; compound concentration: 50uM -0.895 | [7]; compound concentration: 50uM -0.823 | [8]; compound concentration: 50uM -0.519 | [9]; compound concentration: 50uM -0.124 | [10]; compound concentration: 50uM 0.0591 | [10]; compound concentration: 200uM 0.198

Source: the supplement of paper PMC11732987, “Enantioselective OTUD7B fragment discovery through chemoproteomics screening and high-throughput optimisation” (Communications Chemistry, 2025)
